# Results as given in PubChem BioAssay (NCATS).
# Values without a mark were called inactive. The rule behind the calls is not given here.
# System: HIV-1 nucleocapsid protein NCp7 (binding to TG oligonucleotide)
# Test: HIV Nucleocapsid (AID 346);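 note: potency is for inhibitors that block NC binding and lower polarization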
# Details: HIV-1 NC / fluorescein-TGTGTGTG probe, fluorescence polarization
# Outline: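 Fluorescence polarization binding of 100 nM HIV-1 NC to 10 nM fluorescein-labelled TG4xF oligonucleotide. Buffer was Hepes pH 7.5 with 250mM NaCl, 1uM ZnCl2, TCEP and 2-mercaptoethanol. Compounds were incubated 1 hr at room temperature before the read.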
# Potency is the fitted concentration of half-maximal effect.
row,Compound,Potency [µM]
1,COc1ccccc1CNc1ccnc(-c2ccccc2Cl)n1,> 20
2,CN(C)C(=O)c1ccc(-c2ccc3ncnc(NC4CC4)c3c2)cc1,> 20
3,N#Cc1cccc(NC(=O)N2CC[C@@]3(CCCN(C(=O)c4ccco4)C3)C2)c1,> 20
4,CN(C)c1ccc(-c2nccc(NCCN3CCOCC3)n2)cc1,> 20
5,COc1ccccc1-c1ccc2ncnc(NCCN3CCOCC3)c2c1,> 20
6,Cc1cnc(CNc2ncncc2-c2ccccc2C)cn1,> 20
7,CCNc1ncc2nc(-c3cc(F)cc(F)c3)c(=O)n(-c3ccc(OC)cc3)c2n1,> 4
8,COCC(=O)N1CCC2(CCCN(C(c3ccccc3)c3ccccc3)C2)CC1,> 20
9,O=C(c1cccc(F)c1)N1CCC2(CCCN(c3ccncc3)C2)CC1,> 20
10,FC(F)(F)c1ccccc1-c1nc(Nc2ccncc2)c2ccccc2n1,> 20
11,COCCn1c(=O)c(CCc2ccccc2)nc2cnc(N3CCN(C)CC3)nc21,> 20
12,COc1ccc(-n2c(=O)c(-c3ccccc3)nc3cnc(N4CCN(C)CC4)nc32)cc1,> 20
13,CN(C)c1ccnc(-c2cccc(NS(C)(=O)=O)c2)n1,> 20
14,COC(=O)N1CCC2(CC1)CCN(c1cccc(-c3ccccc3)c1)CC2,> 20
15,COCCNc1ncnc2ccc(-c3ccccc3C)cc12,> 20
16,COc1ccc(Oc2ncc3nc(-c4cc(F)cc(F)c4)c(=O)n(C)c3n2)cc1,> 20
17,CS(=O)(=O)Nc1cccc(-c2ccc3ncnc(NC4CC4)c3c2)c1,> 20
18,CC(C)NC(=O)N1CC2(CCN(C(=O)c3ccco3)CC2)C1,> 20
19,COc1ccccc1CNc1nc(-c2ccc(C(=O)N(C)C)cc2)nc2ccccc12,> 20
20,COc1cccc(Cn2c(=O)c(-c3cccc(C#N)c3)nc3cnc(N4CCOCC4)nc32)c1,> 20

row,Compound,Potency [µM]
1,N#Cc1ccc(CN2CCC3(CC2)CCN(C(=O)c2cc(C(F)(F)F)cc(C(F)(F)F)c2)CC3)cc1,> 20
2,N#Cc1cccc(-c2cncnc2-n2ccnc2)c1,> 20
3,CS(=O)(=O)N1CCC2(CCN(c3ccncc3)CC2)CC1,> 20
4,COc1cccc(Cn2c(=O)c(-c3ccccc3)nc3cnc(N(C)C)nc32)c1,> 20
5,CN1CCCC2(CCN(S(=O)(=O)c3ccccc3)CC2)C1,> 20
6,COCCNc1ncnc2ccc(-c3cccc(NS(C)(=O)=O)c3)cc12,> 20
7,Clc1ccccc1-c1cc(NCc2cccnc2)ncn1,> 20
8,c1cncc(-c2cncnc2NCc2cccs2)c1,> 20
9,CNc1nc(-c2ccccc2Cl)nc2ccccc12,> 20
10,COc1ccc(C(=O)N2CCC[C@@]3(CCN(c4ccncc4)C3)C2)cc1,> 20
11,COC(=O)N1CCC2(CCCN(C(=O)Nc3cccc(C#N)c3)C2)CC1,> 20
12,COCCNc1nc(-c2c(C)noc2C)nc2ccccc12,> 20
13,COc1ccc(Oc2ncc3nc(-c4cn(C)c5ccccc45)c(=O)n(C4CC4)c3n2)cc1,> 20
14,O=C(c1ccco1)N1CCC2(CCCN(c3ccccc3)C2)CC1,> 20
15,CS(=O)(=O)N1CCC2(CC1)CN(c1ccccc1)C2,> 20
16,COc1cccc(-c2nc(NCc3cccs3)c3ccccc3n2)c1,> 20
17,COc1cccc(Cn2c(=O)c(-c3cccs3)nc3cnc(OC)nc32)c1,> 20
18,CN(C)c1ccc(-c2ccc3ncnc(N(C)Cc4ccco4)c3c2)cc1,> 20
19,CS(=O)(=O)N1CCC2(CC1)CN(c1ccncc1)C2,> 4
20,O=C(c1cccc(F)c1)N1CCC2(CC1)CN(Cc1ccccc1)C2,> 20
